We go through 16 compounds from PubChem BioAssay (EPA / NIEHS).

Active and inactive are the calls of the source. The calls were made as follows: active = hit-call score of the fitted dose curve at least 0.9, where 1 is the maximum; inactive = score below 0.9.

Read-out in the test: Early growth response protein 1 (EGR1) transcription factor, EGR1 (gene 1958)
Nature of the test: LTEA_HepaRG_EGR1: Life Technologies and Expression Analysis (LTEA) Assay for Early growth response protein 1 (EGR1) transcription factor using HepaRG (AID 2283490). Conditions: mRNA level, 48 h; actives raise or lower the signal. The procedure:
LTEA_HepaRG is a cell based, multiplexed-readout assay that uses HepaRG, a human liver cell line, with measurements taken at 48 hours after chemical dosing on a 96-well plate.LTEA_HepaRG_EGR1 is one of 102 assay component(s) measured in the LTEA HepaRG cell culture assay. It is a marker of Cell proliferation, survival, death.Data from the assay component LTEA_HepaRG_EGR1 was analyzed into 1 endpoint. This assay endpoint, LTEA_HepaRG_EGR1, was analyzed with bidirectional fitting relative to DMSO as the negative control and baseline of activity. Using a type of inducible reporter, measures of mRNA induction for gain or loss-of-signal activity can be used to understand regulation of transcription factor activity. To generalize the intended target to other relatable targets, this assay endpoint is annotated to the dna binding intended target family, where the subfamily is zinc finger.
A total of 1060 chemcials from the ToxCast library were tested in eight-point concentration-response experiments. Cell culture and cytotoxicity assays were conducted at Thermo Fisher Scientific's Custom Services facility (Madison, WI). A single lot of human HepaRG cells (Thermo Fisher Scientific, Frederick, MD) was used for the cell culture experiments. 96-well format collagen type I coated plates of human HepaRG cells were prepared using established methods. Briefly, cryopreserved HepaRG cells were thawed, plated at a density of approximately 100,000 cells/well in HepaRG Thaw, Plate, and General Purpose media (HPRG770, Thermo Fisher Scientific), and incubated for 48 hours. 0.5% DMSO was selected as vehicle control to balance the requisite need of DMSO in HepaRG cultures to maintain differentiation (for example, baseline metabolism, proportions of hepatocytes vs. cholangiocytes), while enabling further hepatic receptor pathway activation (for example, PXR and CAR) in response to chemical exposure. 48 hours after plating, the culture medium was replaced with HepaRG Serum-Free Incudtion Media. Cells were exposed to each test chemical in duplicate and maintained in CO2 incubators for another 48 hours. Chemical plates were thawed to room temperature and 200x concentrations of treatment groups were prepared. 8-point conentration-reponse curves were made with the highest exposure at 100 uM, followed by half-log dilutions, all in 0.5% DMSO. Each test plate contained variouse controls, induction positive controls (1mM phenobarbital), cytotoxicity positive controls ([…] aflatoxin B1), vehicle controls (0.5% DMSO), and total lysis controls (0.5% DMSO). Cell morphology images were taken using an Essen IncuCyte FLR automated microscope, with six 96-well plates imaged in about 24 minutes. Images were captured and exported and JPEG files. Spent culture media was transfered to black-well plates for the LDH assay, and remaining media was sorted at -80 C for later use. Cells were treated with RLT buffer and frozen until shipped for gene expression analysis. Total RNA was isolated from the cell suspension in 75 uL of Buffer RLT (Qiagen, Germantown, MD 20874) by Quintiles/Expression Analysis (Durham, NC) using a custom isolation procedure. Total RNA from each plate well was transferred to a preamplification plate. Fluidigm's 96.96 Dynamic ArrayTM (Fluidigm, Amsterdam, the Netherlands) technology was used for gene expression analyses by quantitative reverse transcription polymerase chain reaction (qRT-PCR, performed by Quintiles/Expression Analysis, Durham, NC)89. Standard TaqManTM Assays (Applied Biosystems/ThermoFisher Scientific, Foster City, CA) were used to assess the expression of 93 genes selected based on their selectivity and sensitivity to important hepatic receptors known to be modulated by environmental chemicals; importance in human hepatocyte functionality; and hepatotoxicity. […]
Regarding `CN(C)CCOC(c1ccccc1)c1ccccc1`, the call was inactive.

Consider `CCCCCCCCCCCCCCC`, for which the call was inactive.

In general, AC50 refers to the midpoint of the concentration-response curve, whichever way the signal moves. Turning to `N=C(N)c1ccc(OCCCCCOc2ccc(C(=N)N)cc2)cc1`, the AC50 is 27.1 µM (active).

Turning to `Cc1[nH]nc2c1N=C(c1ccccc1Cl)c1cc([N+](=O)[O-])ccc1N2`, the compound was called inactive.

For `CCCCC(CC)C(=O)O` (stereo unspecified), the compound was called inactive.

For the compound `CCCCc1oc2ccccc2c1C(=O)c1cc(I)c(OCCN(CC)CC)c(I)c1`, the AC50 was 61 µM (active).

In the case of `O=C1NS(=O)(=O)c2ccccc21`, the compound was classed as inactive.

In the case of `O=C(CCCN1CCC(O)(c2ccc(Cl)cc2)CC1)c1ccc(F)cc1`, the AC50 was 94.4 µM (active).

Consider `CCC(C)c1ccccc1O` (stereo unspecified), for which the result was inactive.

Turning to `CCCCC=O`, the result was inactive.

In the case of `CCCCCCCCCCCCOS(=O)(=O)O`, the outcome was inactive.

Regarding `O=C(c1ccccc1)c1ccccc1`, the compound was called inactive.

In the case of `OCC(CO)(CBr)CBr`, the result was inactive.

For `CC(=O)Nc1ccc(O)cc1`, the compound was called inactive.

With `CN(Cc1cnc2nc(N)nc(N)c2n1)c1ccc(C(=O)N[C@@H](CCC(=O)O)C(=O)O)cc1`, the concentration at half-maximal activity (AC50) is 0.121 µM (active).

`CS(=O)(=O)c1ccc([C@@H](CC2CCCC2)C(=O)Nc2cnccn2)cc1Cl`: the AC50 was 83.9 µM (active).
